PubChem BioAssay AID595 (National Center for Advancing Translational Sciences (NCATS), 2007)
About 310 (0.44%) of roughly 71,000 compounds were called active. Inconclusive results (about 5%) are left out. Only a selection was taken, and actives are over-represented in it overall. A number with no mark means an inactive call. The call rests on the fitted dose curve; in most records, active means well fitted curve in either direction with a large enough effect; inconclusive means small, poorly fitted or top-dose-only effect, or another doubt; inactive means flat fitted curve, though single readings scatter.

The compounds below were run on Hsp90 C-terminal peptide / TPR2A (Hop) interaction, human (assay: qHTS Assay for Disrupters of an Hsp90 Co-Chaperone Interaction). Conditions: AlphaScreen TPR2A-His6 binding biotin-Hsp90 C-terminal peptide; series mostly up to 57 µM; activity change, negative = inhibition: at the top concentration.
Text: NIH Chemical Genomics Center [NCGC]
NIH Molecular Libraries Screening Centers Network [MLSCN]
Hsp90 (heat shock protein 90) is the essential molecular chaperone and it accounts for 1-2% of all cytosolic proteins and is critical for the activity of diverse cellular proteins that are involved in a variety of cellular processes, including development, cell cycle, and steroid hormone signaling. Its client proteins include signaling kinases such as IGF1R, Akt, v-Src, Raf-1; regulators of cell survival such as Bcr-Abl; and transcription factors such as mutated p53, estrogen and progesterone receptors. Hsp90 has emerged as an important target for cancer treatment due to its essential role in maintaining transformation and regulating the function of oncogenic signaling proteins.
The in vivo function of Hsp90 is regulated by the binding and hydrolysis of ATP at its N-terminal. Geldanamycin binds to ATP site and inhibit Hsp90 function. Geldanamycin and its analogues are under clinical trials in cancer patients.
This domain contains the binding site for tetratricopeptide repeat (TPR) domains on HOP (Hsp Organizing Protein). TPR is a structural motif used by a significant number of cochaperones by which the in vivo function of Hsp90 is regulated. TPR2A on HOP binds specifically to MEEVD motif of the C-terminal of Hsp90.
A homogeneous AlphaScreen is developed to assess the interaction between TPR2A and MEEVD motif of the C-terminal of Hsp90 by using the isolated TPR2A domain and a synthesized 20mer Hsp90 C terminal peptide. AlphaScreen is two bead-based proximity-dependent chemical energy transfer luminescent assay platform. TPR2A-His-6 and biotinylated Hsp90 C terminal peptide will bring streptavidin donor beads and nickel chelate acceptor beads to a proximity range (less than 200 nm), and subsequently lead a chemical luminescent reaction upon exciting donor beads with 680 nm laser. Inhibition of TPR2A and MEEVD motif interaction by small molecules could attenuate or abolish this chemical luminescent reaction.
Counter screening: Biotinylated-His-6 (PerkinElmer) can be utilized as a counter screen, as it serves as a linker to bring streptavidin beads and nickel chelate beads together. The counter screen can exclude alpha screen platform false positives due to small molecules being metal chelators, biotin analogues and imidazole analogues, or due to interfering with oxygen release from donor beads. Such an assay should be utilized to qualify any activity observed in this screen.
NCGC Assay Protocol Summary:
The assay was performed on 1536-well white plate (untreated solid bottom). Liquids were dispensed by 1536-well plate washer (Kalypsys, San Diego, CA). Plates were read on EnVision (PerkinElmer, Boston, MA).TPR2A-His6 was produced using a bacteria expression system and purified using a well developed method (Ghosh et al., 2000). Hsp90 C terminal 20-mer peptide with or without an N-terminal biotin group are synthesized using automated solid phase synthesis by the Yale Keck facility. The composition of assay buffer was (in mM) 25 HEPES, 100 KCl, 2 MgCl2 and 2 DTT; 0.1% BSA and 0.01% Tween-20. TPR2A-His6 binding to biotin-Hsp90 will bring streptavidin donor beads and nickel chelate acceptor beads (PerkinElmer) together and can be measured by Alpha reading by EnVision (PerkinElmer). Free Hsp90 blocks biotin-Hsp90 binding to TPR2 and serves as a positive control in the current asssay.
The assay was performed at room temperature. All compounds were screened as titrations from […] to 46 uM final concentration. The assay was performed in 1536-well format plates (untreated white solid bottom, Corning Inc.) as follows:
Sequence,Parameter,Value,Description
1,Reagent,3 uL TPR2A-His6,Final concentration was 5nM
2,Compound,23 nL,Final titration was from 0.7 nM to 46 uM
3,Time,15 minutes,Room temperature
4,Reagent,1 uL biotin-Hsp90,With and without free Hsp90. Final concentration was 10 nM for biotin-Hsp90 and 10uM for free Hsp90.
5,Time,1 hour,Room temperature
[…]
On the % scale 0 is the no-effect control and ±100 the full control effect; potency means the concentration at half of the fitted maximal effect.

Row | Structure (SMILES) | activity change, negative = inhibition | Potency
1 | CCCn1c(=O)c2[nH]c(-c3ccc(OCC(=O)NCCN)cc3)nc2n(CCC)c1=O | -19.8% | –
2 | COc1ccccc1CNc1nc(-c2c(C)noc2C)nc2ccccc12 | 6.78% | –
3 | O=C(Nc1cccc(F)c1)N1CC2(CCN(C(=O)c3csnn3)CC2)C1 | 1.12% | –
4 | O=C(O)[C@@H]1[C@@H](C(=O)O)[C@]23C[C@@]2(C(=O)O)[C@]2(C(=O)O)CCC3=C3CCCC312 | 0.013% [at 11 µM] | –
5 | N#Cc1cccc(-c2nc3cnc(N4CCNCC4)nc3n(C3CC3)c2=O)c1 | -4.38% | –
6 | CN1CCN(c2cc(=O)n(-c3ccc(Cl)cc3)c(=O)[nH]2)CC1 | 0.293% | –
7 | S=c1c2[nH]cnc2ncn1CCSc1ncnc2nc[nH]c12 | -3.58% [at 11 µM] | –
8 | O=C1CCCc2c1[nH]c1ccc(Br)cc21 | -0.77% | –
9 | CCCn1c(-c2ccc(F)cc2)nc2c(NCC3CCCN3CC)nc(C)nc21 (stereo not given) | -1.96% | –
10 | Cc1ccc(S(=O)(=O)Nc2ccccc2CNc2c(C)n(C)n(-c3ccccc3)c2=O)cc1 | -1.54% | –
11 | COc1ccc(-n2c(=O)c(-c3cn(C)c4ccccc34)nc3cnc(OC)nc32)cc1 | -7% | –
12 | COC(=O)c1c(-c2ccc(C)cc2)csc1N | -5.56% | –
13 | CC(C)NC(=O)N1CCCC2(CCN(C(=O)c3cccn3C)CC2)C1 | -1.72% | –
14 | Nc1ccccc1N | 0.745% | –
15 | CC(C)CC1(C(=O)NCc2ccccn2)C=CCN1C(=O)c1ccccc1 (stereo not given) | -3.81% | –
16 | O=S(=O)(c1ccccc1)N1CCC2(CC1)CN(Cc1nccs1)C2 | -4.1% | –
17 | Cc1ccc(S(=O)(=O)C(C#N)c2nc3ccccc3nc2N2CCCC2)cc1C (stereo not given) | -13.2% | –
18 | NCC(=O)[C@@H](O)[C@H](O)[C@H](O)CO | -1.57% [at 11 µM] | –
19 | CCCCN(CCCC)C(=O)CCS(=O)(=O)c1ccc2c(c1)n(C)c(=O)c(=O)n2C | -3.15% | –
20 | O=C(c1cccnc1NCc1ccccc1)N1CCOCC1 | -6.22% | –
21 | C[C@@H]1C[C@H]2[C@@H]3C[C@H](F)C4=CC(=O)C=C[C@@]4(C)[C@]3(F)[C@H](O)C[C@]2(C)[C@@]1(O)C(=O)CO | -3.15% [at 26 µM] | –
22 | COCCn1c(=O)c(CCc2ccccc2)nc2cnc(N3CCNCC3)nc21 | -2.61% | –
23 | ON=C1/C(=N\O)CC2(C/C1=N/O)OCCO2 | – | 12.6 µM (active)
24 | CC(C)NC(=O)N1CC[C@@]2(CCCN(C(=O)c3ccco3)C2)C1 | 1.72% | –
25 | COCCn1c(=O)c(-c2cccs2)nc2cncnc21 | -3.38% | –

Row | Structure (SMILES) | activity change, negative = inhibition | Potency
26 | CC(C)C[C@@H](CC(=O)N[C@@H](CCC(=O)O)CC(=O)O)NC(=O)[C@@H]1CCCC[C@H]1NC(=O)C[C@@H](NC(=O)C[C@H](Cc1c[nH]c2ccccc12)NC(=O)[C@@H]1CCCC[C@H]1N)C(C)C | – | 5.01 µM (active)
27 | CCCC[C@@H]1C[C@H]1C(NC(=O)c1ccc(-c2ccccc2)cc1)c1ccc(-c2ccccc2)cc1 (stereo not given in full) | -4.75% | –
28 | O/N=C1\CC2(Cc3nonc31)OCCO2 | -2.81% | –
29 | CS(=O)(=O)N1CCC2(CC1)CN(Cc1ccccc1)C2 | -3.42% | –
30 | Cn1c(=O)c(-c2ccccc2)nc2cnc(N3CCNCC3)nc21 | -1.54% | –
31 | COc1ccccc1CNc1ccnc(-c2c(C)noc2C)n1 | 3.49% | –
32 | CCOC(=O)C(CCOc1cccc(CC)c1)C(=O)OCC | – | 25.1 µM [activator] (active)
33 | CC1=C(C(=O)OCc2ccccc2)C(c2ccc(C(F)(F)F)cc2)NC(=O)N1CCCCCC(=O)O (stereo not given) | 0.276% | –
34 | O=C(Nc1c[nH]c(=O)[nH]c1=O)Oc1ccccc1 | 1.58% [at 11 µM] | –
35 | COc1cccc(N(CC(=O)Nc2cccc(F)c2)S(C)(=O)=O)c1 | -1.99% | –
36 | Cc1cnc(CNc2nc(-c3cccnc3)nc3ccccc23)cn1 | -7.89% | –
37 | COc1ncc2nc(-c3ccc(Cl)cc3)c(=O)n(-c3ccccc3)c2n1 | -0.152% | –
38 | COC(=O)C(CC(=O)Nc1cc(C)ccc1C)Nc1ccccc1OC (stereo not given) | -6.74% | –
39 | OC(COc1ccc2ccccc2c1)CN1CCOCC1 (stereo not given) | 1.54% | –
40 | CN1C(=O)C[C@H](c2ccccc2)C1=O | -0.092% [at 26 µM] | –
41 | O=C(O)c1cccc(S(=O)(=O)NCCO)c1 | -3.23% [at 11 µM] | –
42 | CCCn1c(-c2ccc(F)cc2)nc2c(NC3CCN(Cc4ccccc4)C3)nc(C)nc21 (stereo not given) | -16.3% | –
43 | O=c1c(-c2cccs2)nc2cnc(Oc3ccccc3)nc2n1-c1ccccc1 | -6.73% | –
44 | COc1ccc(NC(=O)N2CC3(CCN(C(=O)c4cccn4C)CC3)C2)cc1 | -8.94% | –
45 | O=c1c(CCc2ccccc2)nc2cncnc2n1C1CC1 | -2.81% | –
46 | COc1ccc2[nH]cc(CCNc3ncnc4ccc(-c5ccccc5CN(C)C)cc34)c2c1 | inactive | –
47 | CCOC(=O)c1nc(N)sc1C(=O)OCC | 0.817% | –
48 | C[C@]1(O)CC[C@H]2[C@H]3CC=C4N5CCN=C5CC[C@@]4(C)[C@H]3CC[C@@]21C | -4.96% [at 11 µM] | –
49 | C=CCNC(=O)CCCOc1cccc(C)c1 | -6.77% [at 11 µM] | –
50 | COc1ccc(CC(=O)Nc2ccc3c(c2)CCC3)cc1S(=O)(=O)N1CCOCC1 | -4.91% | –
